Screening data from PubChem BioAssay.
Shown are actives, neighbours in structure and some others; about 7.1% of the full set was active somewhere.
LASV entry inh: Lassa virus entry inhibition; Lassa virus pseudotyped entry inhibition, cell-based qHTS; Potency, µM (titrated, usually from 49.2 µM), most hits filed as inhibitors; 18,000 compounds, 4.1% hits; AID 720533
MARV entry inh: blocks Marburg virus binding or cell entry. Marburg virus pseudotype entry/binding inhibition, cell-based. AID 720532. 18,000 compounds, 6.5% hits. Potency, µM (doses to about 49.2 µM), most hits filed as inhibitors
Large screens that a line does not name were inactive; ! = not active in a repeat. Calls follow the shape of the full dose curve; tested in HEK293 cells.

Cc1cc(Cl)cc2c(N=Nc3ccc(S(N)(=O)=O)cc3)c(O)[nH]c12	none
N#CC(C#N)=NNc1ccc(OC(F)(F)F)cc1	LASV entry inh 1.26µM, MARV entry inh 3.16µM
O=C(C1CCCCC1)N1C[C@@H](O)[C@@H](n2cc(C3CC3)nn2)C[C@@H]1c1ccccc1	LASV entry inh inconclusive
CCCCN1CC(COCc2ccccc2)Oc2cccc(Oc3ccccc3)c2S1(=O)=O (stereo not given)	LASV entry inh 4µM
CS(=O)(=O)CCNCc1nc(-c2ccc3ncnc(Nc4ccc(F)c(Cl)c4)c3c2)cs1	MARV entry inh inconclusive
C=CCN1CC[C@]23CCCC[C@H]2[C@H]1Cc1ccc(O)cc13	LASV entry inh inconclusive, MARV entry inh 28µM
Cc1cc2c(c(=O)o1)[C@H]1O[C@](c3ccsc3)(Cc3c1ccc1ccccc31)O2	MARV entry inh inconclusive
COc1ccccc1N1CCN(CCCCNC(=O)c2ccc(-c3ccc(C(C)=O)cc3)cc2)CC1	MARV entry inh inconclusive
COc1cccc2c1CCCC2CCCN1CCN(C2CCCCC2)CC1 (stereo not given)	LASV entry inh 22µM!, MARV entry inh 13µM
O=C(Nc1ccc(Cl)c(Cl)c1)C1CC1	none
C[C@]12CC[C@@H]3c4ccc(O)cc4CC[C@H]3[C@@H]1CC[C@@H]2OC(=O)CCC1CCCC1	LASV entry inh 28µM!
Oc1ccc2c3c1O[C@H]1c4[nH]c5ccccc5c4C[C@]4(O)[C@H](C2)N(CC2CC2)CC[C@@]314	LASV entry inh inconclusive, MARV entry inh 22µM
COC(=O)N[C@@H](c1ccco1)C(C(C)=O)C(=O)OC (stereo not given in full)	none
CC(=O)C1=C(C)N(Cc2ccccc2)C(=O)NC1c1cccc(C(F)(F)F)c1 (stereo not given)	none
Oc1cc2c(cc1O)C1c3ccc(O)c(O)c3OCC1(O)C2 (stereo not given)	LASV entry inh inconclusive, MARV entry inh 4µM
CCn1c(-c2nonc2N)nc2ccccc21	MARV entry inh inconclusive
COC(=O)c1ccc(CN2C(=O)[C@@]3(CC(C)=CC[C@@H](COc4ccccc4)O3)c3ccccc32)cc1	none
CN(CCO)C(=O)c1cn(C2CCN(Cc3ccc4ccccc4c3)CC2)nn1	none
OC[C@@H]1O[C@H](OC2[C@@H](O)[C@@H](O)C(O)O[C@@H]2CO)[C@H](O)[C@@H](O)[C@@H]1OC1O[C@H](CO)[C@@H](O)[C@H](O)[C@@H]1O (stereo not given in full)	none
COCOc1ccc(Br)cc1C(=O)[C@@H]1O[C@@H]1c1cccc(OC)c1	none
C[C@@H]1C[C@@H]([C@@H](C)CC2CC(=O)NC(=O)C2)C(=O)[C@@H](C)C1	LASV entry inh 4.5µM, MARV entry inh 5µM
Oc1ccc2c3c1O[C@H]1c4oc5ccccc5c4C[C@]4(O)[C@H](C2)N(CC2CC2)CC[C@@]314	LASV entry inh 28µM, MARV entry inh 28µM
CC[C@@H]1OC(=O)[C@H](C)[C@H](O[C@@H]2C[C@](C)(OC)[C@H](O)[C@H](C)O2)[C@H](C)[C@H](O[C@@H]2O[C@@H](C)C[C@@H](N(C)C)[C@@H]2O)[C@](C)(O)C[C@H](C)C(=O)[C@H](C)[C@H](O)[C@]1(C)O	none
O=C(c1cccs1)N1C[C@@H](O)[C@@H](n2cc(C3CC3)nn2)C[C@@H]1c1ccc(Cl)cc1	none (no result: LASV entry inh)
COc1ccc2ncn(-c3cc(OC(C)c4ccccc4Cl)c(C(N)=O)s3)c2c1 (stereo not given)	LASV entry inh inconclusive, MARV entry inh 0.32µM
O=P(O)(O)O	LASV entry inh 35µM, MARV entry inh 6.3µM
CCCC[C@]12Cc3cc(C#N)ccc3[C@H](O1)c1c(c3cc(F)ccc3oc1=O)O2	none
COC(=O)[C@@]1(C=C2c3ccc(F)cc3[C@@H](OC)[C@@H]2C)[C@@H]2OCCC[C@@H]21	none
CC(C)=CCCC(C)=CCN1C(=O)[C@@]2(C[C@@H](C)C[C@@H](C)O2)c2ccccc21	none
COc1cccc(CO[C@H]2C=C[C@@H](c3ccccc3)O[C@H]2CO)c1	none
COC(=O)N[C@@H](c1cccs1)C(C(C)=O)C(=O)OC (stereo not given in full)	none
CCCCCCCCCCCCCCCCn1cc[n+](Cc2ccccc2)c1C	LASV entry inh 11µM, MARV entry inh 7.1µM
C=C(C#Cc1ccc(OC)cc1)CCN1C=C(C(=O)OCC)C(c2ccccc2)NC1=O (stereo not given)	none
CC[C@@H](C)[C@H]1O[C@]2(CC[C@@H]1C)C[C@@H]1C[C@H](C/C=C(/C)[C@H](O[C@@H]3C[C@H](OC)[C@H](O[C@@H]4C[C@H](OC)[C@@H](O)[C@H](C)O4)[C@H](C)O3)[C@@H](C)/C=C\C=C3CO[C@@H]4[C@H](O)C(C)=C[C@@H](C(=O)O1)[C@]34O)O2 (tested in a mixture with another compound)	LASV entry inh inconclusive
CC1=C(/C=C/C(C)=C/C=C/C(C)=C/C(=O)Nc2ccc(O)cc2)C(C)(C)CCC1	LASV entry inh 7.1µM!, MARV entry inh inconclusive
CSC[C@H]1CN(c2ccccc2)C(=O)[C@H]1CC(=O)Nc1ccccc1	none
NS(=O)(=O)c1ccc(N=Nc2c(O)[nH]c3ccc(C(=O)NCCc4cnc[nH]4)cc23)cc1	LASV entry inh inconclusive
CCN(CC)CCOc1ccc2c(c1)C(=O)c1cc(OCCN(CC)CC)ccc1-2	LASV entry inh inconclusive, MARV entry inh 6.3µM
CC[C@H]1OC(c2ccccc2)[C@H](C)[C@H]2O[C@@H]2[C@@H]1C(=O)OC (stereo not given in full)	none
O=S1(=O)CCSCCN1Cc1ccc(F)cc1F	none
O=C(NN=C1C[C@@H](O)[C@H](O)[C@H]2[C@@H]3C(=O)N(C[C@@H]4CCCO4)C(=O)[C@@H]3CC[C@H]12)OCc1ccccc1	none (no result: LASV entry inh)
C[C@@H](C(=O)OC1C[C@H]2CC[C@@H](C1)N2C)c1ccc(Br)cc1 (stereo not given in full)	MARV entry inh inconclusive
O=[N+]([O-])c1ccc2c(c1)S(=O)(=O)C=C2	LASV entry inh 11µM, MARV entry inh 6.3µM
